{"source": "paper PMC5540273", "about": "(PLoS ONE, 2017);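 note: KINOMEscan kinase panel screen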"}
{"tested_on": "KIT", "details": "concentration: 1 μM, replicates: in singlicate; n = 1", "units": {"%Inh": "%"}}
{"smiles": "Nc1nc(-c2cccnc2)c(-c2ccnc3ccccc23)s1", "note": "[GW684083]", "%Inh": 23}
{"smiles": "Cl.c1ccc(Cn2ncc3cc(Nc4ncnc5ccccc45)ccc32)cc1", "note": "[GW273749]", "%Inh": 4}
{"smiles": "O=C(NCCCN1CCCC1=O)c1cnc(NCc2cc(Cl)ccc2Cl)nc1NC1CCNCC1", "%Inh": 0}
{"smiles": "Cc1ccc(O)cc1Nc1cc(C(F)(F)F)nc2ccc(-c3ccncc3)cc12", "note": "[GW630823]", "%Inh": 14}
{"smiles": "C[C@@H]1CCN(C(=O)CO)C[C@@H]1N(C)c1ncnc2[nH]ccc12", "%Inh": 12}
{"smiles": "COc1ccc(NC(=O)Nc2ccc(C)c(-c3ccc(C(=O)Nc4ccncc4)cc3)c2)cc1", "note": "[GSK1398475]", "%Inh": 100}
{"smiles": "O=c1cc(N2CCOCC2)nc2n(Cc3cccc(Cl)c3)ccn12", "note": "[GSK2296823]", "%Inh": 11}
{"smiles": "CC(C)N1CCC(n2cnc(-c3ccc(F)cc3)c2-c2ccnc(N)n2)CC1", "note": "[SB-223132]", "%Inh": 0}
{"smiles": "Clc1cccc(-c2nc(Nc3ccncc3)c3ccccc3n2)c1", "note": "[GW873004]", "%Inh": 10}
{"smiles": "COC(=O)c1c(-c2ccccc2)c2cc(Cl)ccc2c(=O)n1Cc1ccc(S(C)(=O)=O)cc1", "%Inh": 56}
{"smiles": "Oc1ccc2ncnc(Nc3ccc(OCc4ccccc4)cc3)c2c1", "note": "[GI262866]", "%Inh": 48}
{"smiles": "COc1cc2c(Nc3cccc(NC(=O)c4ccccc4)c3)ncnc2cc1OCCCN1CCOCC1", "note": "[GSK223810]", "%Inh": 93.4}
{"smiles": "CCc1nc(-c2cccc(C)c2)c(-c2ccnc(NC(=O)c3ccccc3)c2)s1", "%Inh": 21}
{"smiles": "Clc1ccc(-c2cc(-c3c[nH]nc3-c3ccccn3)ccn2)cc1", "note": "[GW681251]", "%Inh": 54}
{"smiles": "Nc1nc(-c2ccc3c(N)n[nH]c3c2)cc(N2CCC[C@@H](C(=O)Nc3ccccc3)C2)n1.O=C(O)C(F)(F)F.O=C(O)C(F)(F)F", "note": "[GSK2288359]", "%Inh": 25}
{"smiles": "CCn1c(-c2ccncc2)nc2cnccc21", "note": "[SB-735216]", "%Inh": 0}
{"smiles": "Cn1ccc2ncnc(Nc3ccc(Oc4cccc(Cl)c4)c(Cl)c3)c21", "%Inh": 24}
{"smiles": "Fc1ccc(-c2ncn(CCCNCc3ccccc3)c2-c2ccncc2)cc1", "%Inh": 19}
{"smiles": "CC(C)(C)OC(=O)NC1CCCN(c2cc(-c3ccc4c(N)n[nH]c4c3)nc(N)n2)C1", "note": "(stereo not drawn) [GSK2286096]", "%Inh": 8}
{"smiles": "CC(=O)Nc1n[nH]c2ncc(-c3ccccc3)cc12", "note": "[SB-548492]", "%Inh": 67}
{"smiles": "COc1ccc(Nc2nccc(N3CCC(NC(=O)Nc4ccc5c(c4)OCO5)C3)n2)cc1", "note": "(stereo not drawn) [GSK1379745]", "%Inh": 48}
{"smiles": "CN1CCC(n2cnc(-c3ccc(F)cc3)c2-c2ccnc(NC3CCNCC3)n2)CC1", "note": "[SB-229482]", "%Inh": 25}
{"tested_on": "LATS1", "details": "concentration: 1 μM, replicates: in singlicate; n = 1", "units": {"%Inh": "%"}}
{"smiles": "COc1cc2ncnc(Nc3ccc(OCc4ccccc4Br)c(Cl)c3)c2cc1OC.Cl", "note": "[GI261590]", "%Inh": 8}
{"smiles": "CSc1nn2c(=O)cc(N3CCOCC3)nc2n1Cc1cccc(Cl)c1Cl", "note": "[GSK2347225]", "%Inh": 9}
{"smiles": "Fc1cccc(COc2ccc(Nc3ncnc4sc(-c5ccc[nH]5)cc34)cc2Cl)c1", "note": "[GW707818]", "%Inh": 9}
{"smiles": "Cl.O=S(=O)(c1cccc(F)c1)c1ccc(Nc2ncnc3cc(Br)sc23)cc1Cl", "note": "[GSK306886]", "%Inh": 0}
{"smiles": "CN1c2ccc(-c3ccc(C(=O)NCCO)cc3)cc2-c2[nH]ncc2S1(=O)=O", "%Inh": 0}
{"smiles": "Nc1nc(-c2ccc3c(N)n[nH]c3c2)cc(N2CCCCC2)n1", "note": "[GSK2228768]", "%Inh": 0}
{"smiles": "Cn1ccc2ncnc(Oc3ccc(NC(=O)Nc4cccnc4)c(Cl)c3)c21", "%Inh": 23}
{"smiles": "Clc1cc(Nc2ncnc3cc[nH]c23)ccc1OCc1ccccn1", "%Inh": 14}
{"smiles": "Cl.Cl.c1ccc(-c2cc3ccncc3cc2OC2CCNCC2)cc1", "note": "[GSK1122999]", "%Inh": 33}
{"smiles": "Fc1ccc(Nc2nccc(-c3c(-c4ccc(Cl)cc4)nn4ncccc34)n2)cc1F", "note": "[GW829058]", "%Inh": 11}
{"smiles": "C[C@H]1CC[C@@H](C(=O)Nc2ccccc2)CN1c1cc(-c2ccc3c(N)n[nH]c3c2)nc(N)n1", "note": "[GSK2283293]", "%Inh": 0}
{"smiles": "FC(F)(F)c1cc(Nc2nccc(-c3c(-c4ccc(Cl)cc4)nn4ncccc34)n2)ccc1Cl", "note": "[GW829351]", "%Inh": 0}
{"smiles": "FC(F)(F)c1ccc(-c2cc(-c3c[nH]nc3-c3ccccn3)ccn2)cc1", "note": "[GW599550]", "%Inh": 0}
{"smiles": "Nc1nc(-c2cccnc2)c(-c2ccnc3ccccc23)s1", "note": "[GW684083]", "%Inh": 0}
{"smiles": "Cl.c1ccc(Cn2ncc3cc(Nc4ncnc5ccccc45)ccc32)cc1", "note": "[GW273749]", "%Inh": 0}
{"smiles": "O=C(NCCCN1CCCC1=O)c1cnc(NCc2cc(Cl)ccc2Cl)nc1NC1CCNCC1", "%Inh": 0}
{"smiles": "Cc1ccc(O)cc1Nc1cc(C(F)(F)F)nc2ccc(-c3ccncc3)cc12", "note": "[GW630823]", "%Inh": 0}
{"smiles": "C[C@@H]1CCN(C(=O)CO)C[C@@H]1N(C)c1ncnc2[nH]ccc12", "%Inh": 0}
{"smiles": "COc1ccc(NC(=O)Nc2ccc(C)c(-c3ccc(C(=O)Nc4ccncc4)cc3)c2)cc1", "note": "[GSK1398475]", "%Inh": 0}
{"smiles": "O=c1cc(N2CCOCC2)nc2n(Cc3cccc(Cl)c3)ccn12", "note": "[GSK2296823]", "%Inh": 0}
{"smiles": "CC(C)N1CCC(n2cnc(-c3ccc(F)cc3)c2-c2ccnc(N)n2)CC1", "note": "[SB-223132]", "%Inh": 0}
{"smiles": "Clc1cccc(-c2nc(Nc3ccncc3)c3ccccc3n2)c1", "note": "[GW873004]", "%Inh": 14}
{"smiles": "COC(=O)c1c(-c2ccccc2)c2cc(Cl)ccc2c(=O)n1Cc1ccc(S(C)(=O)=O)cc1", "%Inh": 30}
{"smiles": "Oc1ccc2ncnc(Nc3ccc(OCc4ccccc4)cc3)c2c1", "note": "[GI262866]", "%Inh": 0}
{"smiles": "COc1cc2c(Nc3cccc(NC(=O)c4ccccc4)c3)ncnc2cc1OCCCN1CCOCC1", "note": "[GSK223810]", "%Inh": 0}
{"smiles": "CCc1nc(-c2cccc(C)c2)c(-c2ccnc(NC(=O)c3ccccc3)c2)s1", "%Inh": 30}
{"smiles": "Clc1ccc(-c2cc(-c3c[nH]nc3-c3ccccn3)ccn2)cc1", "note": "[GW681251]", "%Inh": 0}
{"smiles": "Nc1nc(-c2ccc3c(N)n[nH]c3c2)cc(N2CCC[C@@H](C(=O)Nc3ccccc3)C2)n1.O=C(O)C(F)(F)F.O=C(O)C(F)(F)F", "note": "[GSK2288359]", "%Inh": 0}
{"smiles": "CCn1c(-c2ccncc2)nc2cnccc21", "note": "[SB-735216]", "%Inh": 17}
{"smiles": "Cn1ccc2ncnc(Nc3ccc(Oc4cccc(Cl)c4)c(Cl)c3)c21", "%Inh": 44}
{"smiles": "Fc1ccc(-c2ncn(CCCNCc3ccccc3)c2-c2ccncc2)cc1", "%Inh": 30}
{"smiles": "CC(C)(C)OC(=O)NC1CCCN(c2cc(-c3ccc4c(N)n[nH]c4c3)nc(N)n2)C1", "note": "(stereo not drawn) [GSK2286096]", "%Inh": 11}
{"smiles": "CC(=O)Nc1n[nH]c2ncc(-c3ccccc3)cc12", "note": "[SB-548492]", "%Inh": 14}
{"smiles": "COc1ccc(Nc2nccc(N3CCC(NC(=O)Nc4ccc5c(c4)OCO5)C3)n2)cc1", "note": "(stereo not drawn) [GSK1379745]", "%Inh": 0}
{"smiles": "CN1CCC(n2cnc(-c3ccc(F)cc3)c2-c2ccnc(NC3CCNCC3)n2)CC1", "note": "[SB-229482]", "%Inh": 0}
